Source: the OligoGym collection

Target: TGFB1I1
Experiment: pooled miR-30 sensor sort-seq; sequence = guide strand
Conditions: shRNA
Also: reference of the scale not given here.

**Q.** TCTTTTCTTATCTTCAGACTGG was tested. Which sensor-assay potency score (higher = more potent) did it give?
**A.** The sensor-assay potency score (higher = more potent) was -0.149.

**Q.** With TTGTCTGTGTGCAATCCACTTT as the sequence, how does the sensor-assay potency score (higher = more potent) read?
**A.** The sensor-assay potency score (higher = more potent) was 0.0751.

**Q.** Which sensor-assay potency score (higher = more potent) does the source give for TTGTGGAGCTCACCACCGGTGG here?
**A.** The sensor-assay potency score (higher = more potent) was -1.9.

**Q.** TGAGACATGATTTCATCTGTGA was tested. Which sensor-assay potency score (higher = more potent) did it give?
**A.** The sensor-assay potency score (higher = more potent) was 0.918.

**Q.** Which sensor-assay potency score (higher = more potent) does the source give for TTTGTGGAGCTCACCACCGGTG here?
**A.** The sensor-assay potency score (higher = more potent) was -1.15.

**Q.** For TTAAGTTCCTGAAGCAACCGAT, which sensor-assay potency score (higher = more potent) is on record?
**A.** The sensor-assay potency score (higher = more potent) was -0.211.

**Q.** With ATTTGTGGAGCTCACCACCGGT as the sequence, how does the sensor-assay potency score (higher = more potent) read?
**A.** Its sensor-assay potency score (higher = more potent) is -0.966.

**Q.** With TTTATTGCAGGAGCCACAGAGG as the sequence, how does the sensor-assay potency score (higher = more potent) read?
**A.** The sensor-assay potency score (higher = more potent) was -1.1.

**Q.** TCATCTGTGATGTTGAACTGAG was tested. Which sensor-assay potency score (higher = more potent) did it give?
**A.** Its sensor-assay potency score (higher = more potent) is -0.542.

**Q.** With TTTTCTTATCTTCAGACTGGTC as the sequence, how does the sensor-assay potency score (higher = more potent) read?
**A.** The sensor-assay potency score (higher = more potent) was -0.967.

Target: THNSL1
Experiment: as above
Conditions: shRNA

**Q.** With ATCTAGTAGAGGTACATCCAGG as the sequence, how does the sensor-assay potency score (higher = more potent) read?
**A.** Its sensor-assay potency score (higher = more potent) is -1.3.

**Q.** TTTGAGAATATCTATTGACGGT was tested. Which sensor-assay potency score (higher = more potent) did it give?
**A.** Its sensor-assay potency score (higher = more potent) is -0.0842.

**Q.** Which sensor-assay potency score (higher = more potent) does the source give for TATACTAGAAAAACATTTCTGT here?
**A.** Its sensor-assay potency score (higher = more potent) is 0.647.

**Q.** With TATGACACAACAACCTAGTTTC as the sequence, how does the sensor-assay potency score (higher = more potent) read?
**A.** The sensor-assay potency score (higher = more potent) was -0.543.

**Q.** Which sensor-assay potency score (higher = more potent) does the source give for TTGAGAATATCTATTGACGGTG here?
**A.** The sensor-assay potency score (higher = more potent) was -0.169.

**Q.** For TATCTGTGCTCTTTCTACGTAG, which sensor-assay potency score (higher = more potent) is on record?
**A.** Its sensor-assay potency score (higher = more potent) is -0.49.

**Q.** How did the sensor-assay potency score (higher = more potent) turn out when TTCTTTAATCTTTAAAGCCTGC was run?
**A.** The sensor-assay potency score (higher = more potent) was -0.791.

**Q.** TATAATTGCAACTTGGTGGGAT was tested. Which sensor-assay potency score (higher = more potent) did it give?
**A.** Its sensor-assay potency score (higher = more potent) is 0.997.

**Q.** With TATCCTTTGCTTATCATTCTTA as the sequence, how does the sensor-assay potency score (higher = more potent) read?
**A.** The sensor-assay potency score (higher = more potent) was 0.234.

**Q.** How did the sensor-assay potency score (higher = more potent) turn out when TTTGTCTCCAACAAGAGAGTGG was run?
**A.** The sensor-assay potency score (higher = more potent) was -0.0448.

**Q.** With TTGCTCATTACCAACATCCTGT as the sequence, how does the sensor-assay potency score (higher = more potent) read?
**A.** Its sensor-assay potency score (higher = more potent) is 0.41.

**Q.** For TATAGGTGGAGTTAATAGCTGC, which sensor-assay potency score (higher = more potent) is on record?
**A.** The sensor-assay potency score (higher = more potent) was -0.591.

Target: THOC7
Experiment: as above
Conditions: shRNA

**Q.** With TTTTCGTATTCGTTTTGCTTGA as the sequence, how does the sensor-assay potency score (higher = more potent) read?
**A.** Its sensor-assay potency score (higher = more potent) is -0.919.

**Q.** For TTTTGCTTGAAGAATTTGCTTT, which sensor-assay potency score (higher = more potent) is on record?
**A.** The sensor-assay potency score (higher = more potent) was -0.308.

**Q.** For TAATGTGTGAAAGATGCTCTAA, which sensor-assay potency score (higher = more potent) is on record?
**A.** Its sensor-assay potency score (higher = more potent) is 0.0139.

**Q.** With TATGCTACATTCTATTTCCTTG as the sequence, how does the sensor-assay potency score (higher = more potent) read?
**A.** Its sensor-assay potency score (higher = more potent) is -0.777.

**Q.** For TAATTCTCCGATCATCTCCAGC, which sensor-assay potency score (higher = more potent) is on record?
**A.** The sensor-assay potency score (higher = more potent) was -0.503.

**Q.** With TAAGAAGAACATGAAACTGTTT as the sequence, how does the sensor-assay potency score (higher = more potent) read?
**A.** The sensor-assay potency score (higher = more potent) was -0.283.

**Q.** Which sensor-assay potency score (higher = more potent) does the source give for TTTCCGTCTCAATTCCAGCTTA here?
**A.** Its sensor-assay potency score (higher = more potent) is -0.243.

**Q.** TTCCTGAGCTTCTTCTACCTCT was tested. Which sensor-assay potency score (higher = more potent) did it give?
**A.** The sensor-assay potency score (higher = more potent) was -0.111.

**Q.** For TTCGTATTCGTTTTGCTTGAAG, which sensor-assay potency score (higher = more potent) is on record?
**A.** The sensor-assay potency score (higher = more potent) was -0.51.

**Q.** Which sensor-assay potency score (higher = more potent) does the source give for TTTAATGAAACTCTTCACTAGC here?
**A.** The sensor-assay potency score (higher = more potent) was 0.0596.

**Q.** With TTTGCTTGAAGAATTTGCTTTT as the sequence, how does the sensor-assay potency score (higher = more potent) read?
**A.** The sensor-assay potency score (higher = more potent) was -0.209.

Target: TIMM44
Experiment: as above
Conditions: shRNA

**Q.** TTGACATTATCTAGCAAGCCGG was tested. Which sensor-assay potency score (higher = more potent) did it give?
**A.** Its sensor-assay potency score (higher = more potent) is -1.12.

**Q.** For TAAGTAGCTTCATAGCACCAGT, which sensor-assay potency score (higher = more potent) is on record?
**A.** Its sensor-assay potency score (higher = more potent) is -0.441.

**Q.** ATCTTCATCTCGAAGAACCGGT was tested. Which sensor-assay potency score (higher = more potent) did it give?
**A.** The sensor-assay potency score (higher = more potent) was -0.094.

**Q.** With TTGTTTGACATTATCTAGCAAG as the sequence, how does the sensor-assay potency score (higher = more potent) read?
**A.** Its sensor-assay potency score (higher = more potent) is -0.93.

**Q.** With TAGCTTCATAGCACCAGTCTTT as the sequence, how does the sensor-assay potency score (higher = more potent) read?
**A.** The sensor-assay potency score (higher = more potent) was -0.701.

**Q.** With TGACATTATCTAGCAAGCCGGA as the sequence, how does the sensor-assay potency score (higher = more potent) read?
**A.** Its sensor-assay potency score (higher = more potent) is -1.13.

**Q.** How did the sensor-assay potency score (higher = more potent) turn out when TTCGTCATACTTCATCTTCATC was run?
**A.** Its sensor-assay potency score (higher = more potent) is -1.59.
